In the supplement of paper PMC8728848:
This is one part of a sample in which the strongest signals are shown more often than they occur.

Legend:
Experiment in all cases: glycan array binding signal (z-score within array); higher = stronger binding
Details in all cases: glycan notation: IUPAC condensed, linker removed
[1] = biological target: Fuc(a1-2)Gal(b1-3)GlcNAc(b1-3)GalNAc
In short: (§1)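 The binding signal is a Z-score computed within each array. Data were drawn from 3228 arrays in the Consortium for Functional Glycomics database, restricted to those with a known protein sequence. Scores were averaged over arrays of the same protein sequence at different concentrations or buffers, and over linkers, and negative values can be taken as non-binding.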

[2] = biological target: Fuc(a1-2)Gal(b1-4)GlcNAc6S
In short: as §1

[3] = biological target: Fuc(a1-2)Gal(b1-4)[Fuc(a1-3)]GlcNAc(b1-2)[Fuc(a1-2)Gal(b1-4)[Fuc(a1-3)]GlcNAc(b1-4)]Man(a1-3)[Fuc(a1-2)Gal(b1-4)[Fuc(a1-3)]GlcNAc(b1-2)Man(a1-6)]Man(b1-4)GlcNAc(b1-4)GlcNAc
In short: as §1

[4] = biological target: Fuc(a1-2)Gal(b1-4)[Fuc(a1-3)]GlcNAc(b1-3)[Neu5Ac(a2-6)Gal(b1-4)GlcNAc(b1-6)]Gal(b1-4)Glc
In short: as §1

Fuc(a1-2)Gal6S(b1-4)Glc = biological target: Fuc(a1-2)Gal6S(b1-4)Glc
In short: as §1

[5] = biological target: Fuc(a1-2)[Gal(a1-3)]Gal(b1-3)GlcNAc
In short: as §1

[6] = biological target: Fuc(a1-2)[GalNAc(a1-3)]Gal(b1-3)GalNAc(b1-3)Gal(a1-4)Gal(b1-4)Glc
In short: as §1

[7] = biological target: Fuc(a1-2)[GalNAc(a1-3)]Gal(b1-4)GlcNAc(b1-2)Man(a1-3)[Fuc(a1-2)[GalNAc(a1-3)]Gal(b1-4)GlcNAc(b1-2)Man(a1-6)]Man(b1-4)GlcNAc(b1-4)[Fuc(a1-6)]GlcNAc
In short: as §1

[8] = biological target: Fuc(a1-2)[GalNAc(a1-3)]Gal(b1-4)GlcNAc(b1-3)Gal(b1-4)GlcNAc(b1-3)Gal(b1-4)GlcNAc
In short: as §1

[9] = biological target: Fuc(a1-2)[GalNAc(a1-3)]Gal(b1-4)[Fuc(a1-3)]GlcNAc(b1-3)GalNAc
In short: as §1

Fuc(a1-4)GlcNAc = biological target: Fuc(a1-4)GlcNAc
In short: as §1

[10] = biological target: Gal(a1-3)Gal(b1-4)GlcNAc(b1-2)Man(a1-3)[Gal(a1-3)Gal(b1-4)GlcNAc(b1-2)Man(a1-6)]Man(b1-4)GlcNAc(b1-4)GlcNAc
In short: as §1

Gal(b1-3)GalNAc(b1-3)Gal = biological target: Gal(b1-3)GalNAc(b1-3)Gal
In short: as §1

[11] = biological target: Gal(b1-3)GlcNAc(a1-6)Gal(b1-4)GlcNAc
In short: as §1

[12] = biological target: Gal(b1-3)GlcNAc(b1-2)Man(a1-3)[Gal(b1-3)GlcNAc(b1-2)Man(a1-6)]Man(b1-4)GlcNAc(b1-4)[Fuc(a1-6)]GlcNAc
In short: as §1

[13] = biological target: Gal(b1-3)GlcNAc(b1-2)[Gal(b1-3)GlcNAc(b1-6)]Man(a1-6)[Gal(b1-3)GlcNAc(b1-2)Man(a1-3)]Man(b1-4)GlcNAc(b1-4)GlcNAc
In short: as §1

[14] = biological target: Gal(b1-3)GlcNAc(b1-3)Gal(b1-4)Glc
In short: as §1

[15] = biological target: Gal(b1-3)GlcNAc(b1-3)Gal(b1-4)GlcNAc(b1-2)[Gal(b1-3)GlcNAc(b1-3)Gal(b1-4)GlcNAc(b1-6)]Man(a1-6)[Gal(b1-3)GlcNAc(b1-3)Gal(b1-4)GlcNAc(b1-2)Man(a1-3)]Man(b1-4)GlcNAc(b1-4)[Fuc(a1-6)]GlcNAc
In short: as §1

[16] = biological target: Gal(b1-3)GlcNAc(b1-3)Gal(b1-4)GlcNAc(b1-3)Gal(b1-4)GlcNAc(b1-2)[Gal(b1-3)GlcNAc(b1-3)Gal(b1-4)GlcNAc(b1-3)Gal(b1-4)GlcNAc(b1-6)]Man(a1-6)[Gal(b1-3)GlcNAc(b1-3)Gal(b1-4)GlcNAc(b1-3)Gal(b1-4)GlcNAc(b1-2)Man(a1-3)]Man(b1-4)GlcNAc(b1-4)[Fuc(a1-6)]GlcNAc
In short: as §1

[17] = biological target: Gal(b1-3)[Fuc(a1-4)]GlcNAc(b1-6)GalNAc
In short: as §1

[18] = biological target: Gal(b1-4)GalNAc(a1-3)[Fuc(a1-2)]Gal(b1-4)GlcNAc
In short: as §1

Gal(b1-4)Glc = biological target: Gal(b1-4)Glc
In short: as §1

[19] = biological target: Gal(b1-4)GlcNAc(b1-3)Gal(b1-3)GalNAc
In short: as §1

[20] = biological target: Gal(b1-4)GlcNAc(b1-3)Gal(b1-4)GlcNAc(b1-3)Gal(b1-4)GlcNAc(b1-3)Gal(b1-4)GlcNAc(b1-3)Gal(b1-4)GlcNAc(b1-2)Man(a1-3)[Gal(b1-4)GlcNAc(b1-3)Gal(b1-4)GlcNAc(b1-3)Gal(b1-4)GlcNAc(b1-3)Gal(b1-4)GlcNAc(b1-3)Gal(b1-4)GlcNAc(b1-2)Man(a1-6)]Man(b1-4)GlcNAc(b1-4)GlcNAc
In short: as §1

[21] = biological target: Gal(b1-4)GlcNAc(b1-3)Gal(b1-4)GlcNAc(b1-3)Gal(b1-4)GlcNAc(b1-3)Gal(b1-4)GlcNAc(b1-3)Gal(b1-4)GlcNAc(b1-2)[Gal(b1-4)GlcNAc(b1-3)Gal(b1-4)GlcNAc(b1-3)Gal(b1-4)GlcNAc(b1-3)Gal(b1-4)GlcNAc(b1-3)Gal(b1-4)GlcNAc(b1-6)]Man(a1-6)[Gal(b1-4)GlcNAc(b1-3)Gal(b1-4)GlcNAc(b1-3)Gal(b1-4)GlcNAc(b1-3)Gal(b1-4)GlcNAc(b1-3)Gal(b1-4)GlcNAc(b1-2)Man(a1-3)]Man(b1-4)GlcNAc(b1-4)[Fuc(a1-6)]GlcNAc
In short: as §1

Gal3S(b1-4)Glc = biological target: Gal3S(b1-4)Glc
In short: as §1

Gal6S(b1-3)GlcNAc = biological target: Gal6S(b1-3)GlcNAc
In short: as §1

[22] = biological target: GalNAc(a1-3)GalNAc(b1-3)Gal(a1-4)Gal(b1-4)Glc
In short: as §1

B1: FimD (Bordetella pertussis) (protein)
chain: MPARVISFCGAALAVWAGLAVQPAMAVDPPVDCGRALGLHFWSSASLISDQTPDGTLIGKPVVGRSLLSKSCKVPDDIKEDLSDNHDGEPVDIVLELGSNYKIRPQSYGHPGIVVDLPFGSTEETGIAIYIDFGSSPMQKVGERQWLYPQKGEVLFDVLTINGDNAEVRYQAIKVGPLKRPRKLVLSQFPNLFTYKWVFMRGTSQERVLAQGTIDTDVATSTIDLKTCRYTSQTVSLPIIQRSALTGVGTTLGMTDFQMPFWCYGWPKVSVYMSATKTQTGVDGVALPATGQAAGMASGVGVQLINGKTQQPVKLGLQGKIALPEAQQTESATFSLPMKAQYYQTSTSTSAGKLSVTYAVTLNYD
**Q.** With B1 as the binder, how does the “glycan array binding signal (z-score)” value [1] read?
**A.** -0.342

**Q.** What about the “glycan array binding signal (z-score)” value [2] of the same binder?
**A.** -0.052

**Q.** And the “glycan array binding signal (z-score)” value [3]?
**A.** 0.133

**Q.** And the “glycan array binding signal (z-score)” value [4]?
**A.** -0.355

**Q.** And the “glycan array binding signal (z-score)” value (Fuc(a1-2)Gal6S(b1-4)Glc)?
**A.** -0.056

**Q.** And the “glycan array binding signal (z-score)” value [5]?
**A.** -0.256

**Q.** And the “glycan array binding signal (z-score)” value [6]?
**A.** -0.248

**Q.** What about the “glycan array binding signal (z-score)” value [7] of the same binder?
**A.** -0.394

**Q.** What about the “glycan array binding signal (z-score)” value [8] of the same binder?
**A.** 0.141

**Q.** And the “glycan array binding signal (z-score)” value [9]?
**A.** 19.2

**Q.** And the “glycan array binding signal (z-score)” value (Fuc(a1-4)GlcNAc)?
**A.** 1.73

**Q.** And the “glycan array binding signal (z-score)” value [10]?
**A.** 1.67

**Q.** And the “glycan array binding signal (z-score)” value (Gal(b1-3)GalNAc(b1-3)Gal)?
**A.** -0.089

**Q.** And the “glycan array binding signal (z-score)” value [11]?
**A.** -0.163

**Q.** What about the “glycan array binding signal (z-score)” value [12] of the same binder?
**A.** 0.621

**Q.** And the “glycan array binding signal (z-score)” value [13]?
**A.** 0.171

**Q.** What about the “glycan array binding signal (z-score)” value [14] of the same binder?
**A.** -0.264

**Q.** And the “glycan array binding signal (z-score)” value [15]?
**A.** 1.82

**Q.** What about the “glycan array binding signal (z-score)” value [16] of the same binder?
**A.** 0.259

**Q.** And the “glycan array binding signal (z-score)” value [17]?
**A.** 2.73

**Q.** What about the “glycan array binding signal (z-score)” value [18] of the same binder?
**A.** -0.051

**Q.** And the “glycan array binding signal (z-score)” value (Gal(b1-4)Glc)?
**A.** -0.288

**Q.** What about the “glycan array binding signal (z-score)” value [19] of the same binder?
**A.** -0.264

**Q.** And the “glycan array binding signal (z-score)” value [20]?
**A.** 0.072

**Q.** And the “glycan array binding signal (z-score)” value [21]?
**A.** 0.919

**Q.** What about the “glycan array binding signal (z-score)” value (Gal3S(b1-4)Glc) of the same binder?
**A.** -0.263

**Q.** And the “glycan array binding signal (z-score)” value (Gal6S(b1-3)GlcNAc)?
**A.** 0.772

**Q.** And the “glycan array binding signal (z-score)” value [22]?
**A.** -0.169
